High-throughput results from PubChem.
Chronic BCR inh = chronic active BCR signaling inhibition. ABC-DLBCL IkBa-CBG/CBR reporter, luminescence ratio, 4 h. 0.05% of 340,000 active. Potency, µM (titrated, usually from 46.1 µM), for inactives: at the highest dose activity change, negative = inhibition, most hits filed as inhibitors; active = well fitted inhibition curve with a large enough effect in the signal ratio, with a control signal flat, not every such curve was filed as active; inconclusive = small, poorly fitted or top-dose-only effect, or effect the other way, or a change in a side signal; the % refers to the signal ratio;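 note: potency is the fitted concentration of half-maximal effect; plate controls were basal doxycycline-induced cells for no effect and cells given 10 µM MG132 for full effect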
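Concentration-response series (up to 46 uM) were applied to TMD8 dual-reporter cells for 4 h at 37C with doxycycline. Green/red ratio, after filter-overlap correction, defined %Activity; red signal alone was normalised to basal cells and zero luminescence.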
N370S GC = inhibitors or activators of N370S glucocerebrosidase for Gaucher disease; N370S GC spleen homogenate, 4MU-glucoside fluorescence; Potency, µM (top dose mostly 59.4 µM), for inactives: at the top dose activity change, negative = inhibition, usual class: inhibitors; 0.092% of 330,000 active; AID 2101;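 note: potency is the fitted concentration of half-maximal effect; 0% = full enzyme activity and -100% = no enzyme basal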
IL2 activator = activates IL-2 in a cell-based reporter assay | IL-2 activation reporter assay, cell-based qHTS; stimulated with anti-CD3/CD4/CD28 beads; in transgenic mouse T cells | activation, % (series mostly up to about 46 µM) | 0.065% of 360,000 active; in the data active = activation above about 50%; inconclusive = mostly about 30% to 49%; note: 0% is about no effect
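Unstimulated transgenic mouse T cells; 60-min compound exposure; bead-based TCR/CD4/CD28 stimulation; 18 h culture, 37 degrees C; dual fluorescence (EGFP, DsRed) plate cytometry.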
BRCA1 expr up = increases BRCA1 expression. MCF7-BRCA1-FFLuc reporter, luminescence, 48 h; response scale: scaled: vehicle 0%, 10 µM genistein 100%. Potency, µM (top dose mostly 46.1 µM), without a hit: at the top dose activation, usual class: activators. 1.1% of 380,000 active. AID 624202; note: potency is the fitted concentration of half-maximal effect; nearly all actives have a fitted effect of over 80% in size
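Compounds are tested at multiple concentrations on MCF7 BRCA1-luciferase reporter cells seeded at 2000 per well; after 48 h, a single luminescence end-point is taken and curves fitted to the normalized data.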
a7 integrin act = activators of alpha7 integrin expression for muscular dystrophy; alpha7betagal myoblasts, beta-gal FDG fluorescence, 48 h; Potency, µM (top dose mostly 38.3 µM), inactives show top-dose activation, hits mostly activators; 0.064% of 350,000 active;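 note: potency is the fitted concentration of half-maximal effect; 100% = response of the positive control SU9516; nearly all actives have a fitted effect of over 60% in size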
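Alpha7betagal+/- myoblasts (passage 13) were plated 16-24 hr, then exposed to compounds (1:260 dilution of DMSO stock) for 48 hours at 37C. After MPER lysis, β-galactosidase reporter activity was read as FDG fluorescence (ex 480/em 540) after 30 minutes.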
Nrf2 ARE act = activators of Nrf2 (ARE) signaling. AREc32 ARE-luciferase reporter (MCF7-derived line), luminescence, 24 h. Potency, µM (doses to about 46.1 µM), inactives show top-dose activation, most hits filed as activators. 0.31% of 410,000 active. AID 624171; note: potency is the fitted concentration of half-maximal effect; % of control where 0% means no effect; nearly all actives have a fitted effect of over 65% in size
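ARE activation measured as luciferase luminescence (Steady-Glo, 30 min RT) in AREc32_Fluc cells after 24 hr compound exposure at 37 deg C, 5% CO2; cells seeded overnight at 1000/well in OPTI-MEM, 5% FBS.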
An asterisk follows results filed as active; ? = inconclusive; . = no result given; [ ] = another dose, or the depositor's remark. Hits are enriched below; roughly 1.4% of the tested compounds scored in any of these assays. Unless noted, calls come from the whole dose curve; as a rule, active = well fitted curve in the direction sought with a large enough effect; inconclusive = small, poorly fitted or top-dose-only effect, or another doubt; inactive = no such curve, though single readings can be large; an effect the other way counts as inactive or inconclusive.

SMILES	Chronic BCR inh	N370S GC	IL2 activator	BRCA1 expr up	a7 integrin act	Nrf2 ARE act
COc1ccc(OCC(=O)NCCc2c[nH]c3ccccc23)cc1	2%	11%	1	-25%	4%	0%
Cc1cc(-c2ccco2)n(-c2ccccc2)n1	0%	3%	0	-4%	-23%	7%
COC(=O)CN1C(=O)S/C(=C/c2cc(C)n(C)c2C)C1=O	-7%	2%	-2	13µM*	-1%	3%
O=C(/C=C/c1ccc(-c2ccccc2[N+](=O)[O-])o1)c1ccco1	-2%	-1%	-2	-27%	-33%	10µM*
Cc1ccc(O)c(NC(=S)NC(=O)/C=C/c2ccccc2)c1	7%	2%	0	0%	9%	11µM*
C/C(=N\NC(=O)C1CC1)c1ccc(C)c(C)c1	0%	3%	-3	10µM*	8%	1%
C/C(O)=C\c1nc2ccccc2oc1=O	?	-10%	0	-45%	-33%	16µM*
N/C(=N\OC(=O)c1ccc([N+](=O)[O-])cc1)c1cccnc1	?	1%	3	?	18%	3%
Nc1nonc1C(=O)NCCNC(=O)c1cccc(Cl)c1	1%	0%	-1	-9%	-25%	2%
CC1CCN(c2oc(-c3ccc(OCc4ccccc4Cl)cc3)nc2C#N)CC1	.	.	.	7%	.	.
O=C(Nc1cccc(-c2ccc(N3CCOCC3)nn2)c1)c1ccccc1	-12%	-2%	5	?	11%	0%
COc1ccc(NC(=O)c2nc(C)n(-c3ccc([N+](=O)[O-])cc3)n2)cc1	1%	1%	-1	-1%	-11%	2%
CCCN1CNc2c(c(=O)[nH]c(=S)n2CCc2ccc(Cl)cc2)C1	.	.	.	0%	.	.
Cc1cc(C)cc(OCc2ccc(C(=O)Nc3ccccc3F)o2)c1	.	.	.	.	.	3%
CCOc1ccc(NC(=O)C(Cc2ccccc2)N2C(=O)c3cccc4cccc(c34)C2=O)cc1 (centres undefined)	?	-11%	97*	-37%	-26%	3%
Cc1ccsc1CCNC(=O)C1CCC(=O)N(CCc2cccc(F)c2)C1 (centres undefined)	-1%	-18%	-2	7.9µM*	-57%	3%
COC(=O)c1ccc(Cn2c(SCc3cccc(C)c3)nc3ccncc32)cc1	.	.	.	.	.	7%
N=C1/C(=C\c2coc3ccccc3c2=O)C(=O)N=C2SC=CN12	?	-3%	0	-55%	8%	18µM*
COCC(C)NC(=O)CCS(=O)(=O)c1nc(-c2ccc(OC)cc2)cc(C(F)(F)F)n1 (centres undefined)	?	-1%	-5	-85%	-46%	16µM*
Cc1ccc(S(=O)(=O)CNC(=S)c2cccc(C)c2)cc1	18µM*	6%	-1	3%	-22%	0%
O=S(=O)(c1ccc2c(Cl)cccc2c1)N1CCN(c2nc(-c3cccs3)nc3ccccc23)CC1	.	.	.	-13%	.	.
O=C(Nc1ccc(N2CCCCC2)cc1)c1cccnc1Cl	?	12%	4	10µM*	19%	2%
C=C1C=C(C)n2ncc(C(=O)NCCCCCC)c2N1	.	.	.	12%	.	.
O=C(Nc1ccc(N2CCN(C(=O)c3ccccc3F)CC2)cc1)c1cncc(Br)c1	?	-6%	-2	-30%	13µM*	-1%
CCOc1cc(/C=C2\CN(CC)C/C(=C\c3ccc(O)c(OCC)c3)C2=O)ccc1O	?	-20%	-2	-102%	-74%	?
CC(C)CN(C)C(=O)CCc1nnc(Cc2cccc(C(F)(F)F)c2)o1	4%	-9%	0	10µM*	12%	5%
Cn1cccc1C(=O)NNC(=O)COc1ccccc1F	8%	4%	-1	13µM*	34%	0%
c1ccc(OCc2nc(-c3ccncc3)no2)cc1	?	16%	2	11µM*	-10%	3%
COC(=O)C(Cc1c[nH]c2ccccc12)NC(=O)c1cncc(Br)c1 (centres undefined)	-7%	-1%	-3	-45%	?	0%
